PubChem BioAssay (NCATS)
Inconclusive results are not listed. Some structures have more than one record in an assay (separate samples or runs), and their calls can disagree. The source made the active and inactive calls. Unless noted, the call rests on the fitted dose curve.

Experiments:
[1] = qHTS for Inhibitors of the Functional Ribonucleoprotein Complex (vRNP) of Lassa (LASV) Arenavirus: LASV Primary Screen - GLuc reporter signal (AID 1347082; calls by dose curve; tested in HEK293 reporter line; further: nearly all actives have a fitted effect of over 60% in size; further: potency means the concentration at half of the fitted maximal effect; on activity change, negative = inhibition: on the % scale 0 is the no-effect control and ±100 the full control effect)
[2] = qHTS for Inhibitors of the Functional Ribonucleoprotein Complex (vRNP) of Lassa (LASV) Arenavirus: Viability assay - alamar blue signal for LASV Primary Screen (AID 1347083; calls by dose curve; tested in HEK293 reporter line; further: nearly all actives have a fitted effect of over 80% in size; further: potency means the concentration at half of the fitted maximal effect)
[3] = qHTS for Inhibitors of the Functional Ribonucleoprotein Complex (vRNP) of Lymphocytic Choriomeningitis Arenaviruses (LCMV): Viability assay - alamar blue signal for LCMV Primary Screen (AID 1347085; calls by dose curve; tested in HEK293 reporter line; further: nearly all actives have a fitted effect of over 80% in size; further: potency means the concentration at half of the fitted maximal effect)
[4] = molecular target: Nucleoprotein (Lymphocytic choriomeningitis virus (strain Armstrong)) (UniProt P09992); assay: qHTS for Inhibitors of the Functional Ribonucleoprotein Complex (vRNP) of Lymphocytic Choriomeningitis Arenaviruses (LCMV): LCMV Primary Screen - GLuc reporter signal (AID 1347086); further: nearly all actives have a fitted effect of over 70% in size; further: potency means the concentration at half of the fitted maximal effect; on activity change, negative = inhibition: on the % scale 0 is the no-effect control and ±100 the full control effect
Nucleoprotein (Lymphocytic choriomeningitis virus (strain Armstrong)), sequence (P09992 whole entry, looked up): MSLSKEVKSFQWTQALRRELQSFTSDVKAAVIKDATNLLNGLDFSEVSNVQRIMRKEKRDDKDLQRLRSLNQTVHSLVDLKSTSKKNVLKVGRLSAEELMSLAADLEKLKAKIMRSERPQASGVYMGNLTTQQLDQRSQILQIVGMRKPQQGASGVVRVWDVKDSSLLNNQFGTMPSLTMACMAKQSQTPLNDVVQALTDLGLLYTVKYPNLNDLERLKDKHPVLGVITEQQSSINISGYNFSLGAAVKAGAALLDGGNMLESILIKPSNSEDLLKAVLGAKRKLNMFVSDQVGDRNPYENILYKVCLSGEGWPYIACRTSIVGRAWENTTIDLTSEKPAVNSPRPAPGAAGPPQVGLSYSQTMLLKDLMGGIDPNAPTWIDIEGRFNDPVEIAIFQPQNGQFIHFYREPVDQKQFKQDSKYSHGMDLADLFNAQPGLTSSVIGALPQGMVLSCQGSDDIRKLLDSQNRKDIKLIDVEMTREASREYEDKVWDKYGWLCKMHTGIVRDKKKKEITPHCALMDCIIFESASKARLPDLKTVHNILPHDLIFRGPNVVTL

[5] = Confirmatory qHTS to identify inhibitors of SARS-CoV-2 cell entry (AID 1645844); further: potency means the concentration at half of the fitted maximal effect; nearly all actives have a fitted effect of over 45% in size
How it was run: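 Luminescence entry read-out after 48 h: spike-pseudotyped MLV particles (Wuhan-Hu-1, 19-aa C-terminal truncation) added to compound-pretreated (1 h) HEK293-ACE2 cells; Data were normalised to bald PP and spike PP wells.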

[6] = Cytotoxicity counterscreen for inhibitors of SARS-CoV-2 cell entry (AID 1645845); further: nearly all actives have a fitted effect of over 50% in size
How it was run: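 ATP-content luminescence (ATPLite 1step, 15 min RT) read after 48 h compound exposure of Expi293F cells stably expressing human ACE2; normalized to cells-only wells and media-only wells.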

[7] = Primary qHTS to identify inhibitors of SARS-CoV-2 cell entry (AID 1645846); details: activity change, negative = inhibition: at 57.1 µM (top of the series) unless noted; further: nearly all actives have a fitted effect of over 45% in size; further: potency means the concentration at half of the fitted maximal effect
How it was run: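 Luminescence readout (Bright-Glo luciferase) 48 h after pseudoparticle addition. HEK293-ACE2 cells, 1500/well; compound pre-incubation 1 h; Normalized to spike PP and bald PP.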

[8] = VSVG counterscreen qHTS to identify inhibitors of SARS-CoV-2 cell entry (AID 1645847); further: potency means the concentration at half of the fitted maximal effect; nearly all actives have a fitted effect of over 65% in size
How it was run: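 HEK293-ACE2 cells (Expi293F stably expressing human ACE2) were pretreated with compound for 1 h at 37 °C, then infected with MLV-based VSV-G pseudotyped particles for 48 h. Luciferase luminescence was normalized to VSV-G PP and bald PP wells.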

[9] = molecular target: Cytochrome P450 3A4 (Homo sapiens) (UniProt P08684); assay: qHTS Assay for Activators of Cytochrome P450 3A4 (AID 885; active means well fitted curve in the direction sought with a large enough effect; an effect the other way counts as inactive or inconclusive; further: nearly all actives have a fitted effect of over 65% in size)
Cytochrome P450 3A4 (Homo sapiens), sequence (P08684 whole entry, looked up): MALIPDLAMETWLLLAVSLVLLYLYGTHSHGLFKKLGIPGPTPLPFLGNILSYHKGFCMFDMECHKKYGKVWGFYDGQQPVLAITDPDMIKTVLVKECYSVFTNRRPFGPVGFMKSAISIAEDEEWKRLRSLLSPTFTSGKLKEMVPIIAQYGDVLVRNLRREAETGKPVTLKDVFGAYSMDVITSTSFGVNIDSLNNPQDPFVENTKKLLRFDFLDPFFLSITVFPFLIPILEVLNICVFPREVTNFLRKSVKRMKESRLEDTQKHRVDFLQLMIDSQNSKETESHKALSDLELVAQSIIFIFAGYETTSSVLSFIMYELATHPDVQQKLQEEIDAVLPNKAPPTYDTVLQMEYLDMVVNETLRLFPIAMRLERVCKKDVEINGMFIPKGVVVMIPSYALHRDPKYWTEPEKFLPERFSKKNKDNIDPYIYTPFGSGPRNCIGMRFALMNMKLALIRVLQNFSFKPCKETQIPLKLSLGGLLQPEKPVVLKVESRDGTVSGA
How it was run: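 Activators are scored by enhanced luminescence from CYP3A4 conversion of luciferin-PPXE (25uM, equal to KM) to luciferin, after 60 min at RT with an NADPH-regenerating system.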

[10] = qHTS Assay for Lipid Storage Modulators (AID 1519); details: Drosophila S3 cells, BODIPY lipid droplet/cell ratio, laser cytometry, cells loaded with oleic acid; on activity change, negative = inhibition: on the % scale 0 is the no-effect control and ±100 the full control effect
How it was run: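 Cells seeded at 5,000 per well were treated with compounds over a concentration series and loaded with oleic acid (400 uM, as added). Lipid droplet fluorescence (488 nm excitation, 500-530 nm channel) was read by laser-scanning cytometry and normalized to 20 uM Triacsin C.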

[11] = molecular target: Ubiquitin carboxyl-terminal hydrolase 1 (Homo sapiens) (UniProt O94782); assay: Inhibitors of USP1/UAF1: Pilot qHTS (AID 504865; active means well fitted curve in the direction sought with a large enough effect; an effect the other way counts as inactive or inconclusive; further: nearly all actives have a fitted effect of over 35% in size; further: potency means the concentration at half of the fitted maximal effect)
Ubiquitin carboxyl-terminal hydrolase 1 (Homo sapiens), sequence (O94782 whole entry, looked up): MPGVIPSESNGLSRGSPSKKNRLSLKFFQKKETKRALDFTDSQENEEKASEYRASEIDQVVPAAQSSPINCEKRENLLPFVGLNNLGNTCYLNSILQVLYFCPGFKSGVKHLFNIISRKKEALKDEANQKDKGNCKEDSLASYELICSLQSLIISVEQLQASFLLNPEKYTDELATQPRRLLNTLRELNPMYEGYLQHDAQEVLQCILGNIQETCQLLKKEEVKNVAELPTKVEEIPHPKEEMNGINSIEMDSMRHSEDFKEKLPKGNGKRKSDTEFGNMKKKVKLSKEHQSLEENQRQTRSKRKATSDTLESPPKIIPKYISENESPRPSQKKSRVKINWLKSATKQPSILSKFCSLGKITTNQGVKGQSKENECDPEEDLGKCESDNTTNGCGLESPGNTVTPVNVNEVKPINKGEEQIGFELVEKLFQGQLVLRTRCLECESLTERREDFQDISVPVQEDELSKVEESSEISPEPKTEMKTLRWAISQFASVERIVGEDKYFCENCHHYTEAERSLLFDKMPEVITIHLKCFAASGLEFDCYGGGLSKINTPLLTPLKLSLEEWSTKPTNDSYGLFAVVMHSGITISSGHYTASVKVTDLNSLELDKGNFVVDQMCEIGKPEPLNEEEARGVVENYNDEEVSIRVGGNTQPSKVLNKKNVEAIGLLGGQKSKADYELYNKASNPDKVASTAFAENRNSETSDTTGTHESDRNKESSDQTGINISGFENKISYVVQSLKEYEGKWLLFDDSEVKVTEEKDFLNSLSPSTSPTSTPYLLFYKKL
How it was run: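 USP1/UAF1 complex (1nM) preincubated with compound 15 min at room temperature, then Ub-Rho substrate (150nM final) added. Fluorescence read kinetically at 480/540 nm, 6 reads every 60 seconds. Buffer: 50mM HEPES pH 7.8, 0.5mM EDTA, 0.1 mg/ml BSA, 1mM TCEP, 0.01% Tween-20.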

[12] = molecular target: Cytochrome P450 3A4 (Homo sapiens) (UniProt P08684); assay: qHTS Assay for Inhibitors and Substrates of Cytochrome P450 3A4 (AID 884; active means well fitted curve in the direction sought with a large enough effect; an effect the other way counts as inactive or inconclusive; further: nearly all actives have a fitted effect of over 50% in size; further: potency means the concentration at half of the fitted maximal effect; on activity change, negative = inhibition: on the % scale 0 is the no-effect control and ±100 the full control effect)
How it was run: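 Luminescent readout of luciferin produced by CYP3A4 (20 nM) dealkylation of Luciferin-PPXE, 25 uM (its KM). NADPH-driven reaction ran 60 min at RT after 10 min compound preincubation; data scaled to 57 uM ketoconazole as 100% inhibition.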

[13] = measured here: cell count channel max response
[14] = measured here: lipid channel max response

CCN1C[C@]2(C)CC[C@H](OC)[C@@]34[C@H]1C1(OCO[C@@]15C[C@H](OC)C1C[C@]3(O)C5[C@H]1OC)[C@@H](O)[C@H]24
inactive: Potency [1] | Potency [2] | Potency [3] | Potency [4]

CN1C(=O)C[C@H](C(=O)N[C@@H](Cc2cnc[nH]2)C(=O)N2CCC[C@@H]2C(N)=O)NC1=O
inactive: Potency [1] | Potency [2] | Potency [3] | Potency [4] | Potency [6] | Potency [7]
active: Potency [5] 19.2 µM | Potency [8] 0.961 µM

C=C1C2C[C@]3(C4CC5[C@@]6(C)CC[C@H](O)[C@@]5(C3CC2=O)C4[N+]([O-])(CC)C6)[C@@H]1O (some centres undefined)
inactive: Potency [1] | Potency [2] | Potency [3] | Potency [4]

CC(C)(C)OC(=O)N[C@H]1CCCCCC=C[C@@H]2C[C@@]2(C(=O)NS(=O)(=O)C2CC2)NC(=O)[C@@H]2C[C@@H](OC(=O)N3Cc4cccc(F)c4C3)CN2C1=O
inactive: Potency [1] | Potency [2] | Potency [3] | Potency [4] | Potency [6]

COc1nccc(-c2c(-c3ccc(F)cc3)ncn2C2CCNCC2)n1
inactive: Potency [1] | Potency [2] | Potency [3] | Potency [4] | Potency [6]

CN1CC(CO)=C[C@H]2c3cccc4[nH]cc(c34)C[C@H]21
8.91%: max response [10, 13]
active: Potency [11] 50.1 µM
inactive: Potency [9] | activity change, negative = inhibition ([10]; at 57.5 µM (top of the series)) 6.54% | Potency [1] | Potency [2] | Potency [3] | Potency [4]
13%: max response [10, 14]

C=CC1CN2CCC1CC2C(O)c1ccnc2ccccc12 (centres undefined)
22.1%: max response [10, 14]
inactive: Potency [9] | activity change, negative = inhibition ([10]; at 57.5 µM (top of the series)) 8.66% | Potency [11] | Potency [1] | Potency [2] | Potency [3] | Potency [4]
25.1 µM (active) and inactive: Potency [12]
10.9%: max response [10, 13]

O=C(NCc1ccncc1)C12C[C@H]3C[C@@H](C1)CC(c1ccc(Cl)cc1)(C3)C2
inactive: Potency [1] | Potency [2] | Potency [3] | Potency [4] | Potency [6]

CCCCC(C)(C)[C@H](O)C=C[C@H]1[C@H](O)CC(=O)[C@H]1CC=CCCCC(=O)O
inactive: Potency [1] | Potency [2] | Potency [3] | Potency [4] | Potency [6]
-55.7%: activity change, negative = inhibition [7]
active: Potency [5] 17.1 µM | Potency [8] 19.2 µM

C[N+](C)([O-])CCNc1ccc(NCC[N+](C)(C)[O-])c2c1C(=O)c1c(O)ccc(O)c1C2=O
-13.5%: activity change, negative = inhibition [7]
inactive: Potency [1] | Potency [2] | Potency [3] | Potency [4] | Potency [6]
active: Potency [5] 19.2 µM | Potency [8] 10.8 µM

CO[C@@H]1C(N(C)C(=O)c2ccccc2)C[C@H]2O[C@]1(C)n1c3ccccc3c3c4c(c5c6ccccc6n2c5c31)C(=O)NC4=O (some centres undefined)
-47%: activity change, negative = inhibition [7]
inactive: Potency [1] | Potency [3] | Potency [4]
active: Potency [2] 12.2 µM | Potency [5] 21.5 µM | Potency [8] 27.1 µM

C=CCSSCC=C
5.28%: max response [10, 13]
18.2%: max response [10, 14]
inactive: Potency [9] | activity change, negative = inhibition ([10]; at 57.5 µM (top of the series)) 11.8% | Potency [11] | Potency [1] | Potency [2] | Potency [3] | Potency [4]

CC(C)[C@H](CO)Nc1nc(Nc2cccc(Cl)c2)c2ncn(C(C)C)c2n1
active: Potency [5] 8.57 µM | Potency [7] 7.94 µM | Potency [8] 8.57 µM
inactive: Potency [9] | Potency [1] | Potency [2] | Potency [3] | Potency [4]

CNC(=O)c1nn(C)c2c1C(C)(C)Cc1cnc(Nc3ccc(N4CCN(C)CC4)cc3)nc1-2
active: Potency [1] 3.43 µM | Potency [2] 1.09 µM | Potency [3] 3.85 µM | Potency [4] 3.06 µM | Potency [5] 3.04 µM | Potency [8] 4.82 µM

OC[C@@H](O)[C@@H](O)[C@H](O)[C@@H](O)CO
inactive: Potency [1] | Potency [2] | Potency [3] | Potency [4] | Potency [6]

CCCC1OC2C[C@@H]3[C@H]4CCC5=CC(=O)C=C[C@]5(C)[C@H]4C(O)C[C@]3(C)[C@]2(C(=O)CO)O1 (some centres undefined)
inactive: Potency [1] | Potency [2] | Potency [3] | Potency [4] | Potency [6]

Clc1ccc(COC(Cn2ccnc2)c2ccc(Cl)cc2Cl)c(Cl)c1 (centres undefined)
-3.69%: max response [10, 14]
-9.24%: max response [10, 13]
inactive: Potency [9] | activity change, negative = inhibition ([10]; at 57.5 µM (top of the series)) 3.93% | Potency [1] | Potency [2] | Potency [3] | Potency [4] | Potency [6]

O=C1C[C@@H](c2ccc(O)cc2)Oc2cc(O)cc(O)c21
-14.1%: max response [10, 14]
inactive: activity change, negative = inhibition ([10]; at 25.7 µM (top of the series)) 0.577% | Potency [1] | Potency [2] | Potency [3] | Potency [4] | Potency [7]
-18.3%: max response [10, 13]

O=C(O)CF
13%: max response [10, 14]
8.93%: max response [10, 13]
inactive: Potency [12] | activity change, negative = inhibition ([10]; at 57.5 µM (top of the series)) 3.91% | Potency [1] | Potency [2] | Potency [3] | Potency [4]

CCCOc1ccc2[nH]cc(C3=CCNCC3)c2n1
active: Potency [12] 2.51 µM
inactive: Potency [9] | Potency [11] | Potency [1] | Potency [2] | Potency [3] | Potency [4]

C/C=C1/CN2CC[C@]34C(=C(C=O)[C@@H]1C[C@H]23)Nc1c(O)cccc14
inactive: Potency [1] | Potency [2] | Potency [3] | Potency [4]

C/C=C1/CN2CC[C@]34C(=C(C=O)[C@H]1C[C@@H]23)Nc1ccccc14
5.28%: max response [10, 14]
inactive: Potency [12] | activity change, negative = inhibition ([10]; at 57.5 µM (top of the series)) -2.11% | Potency [11] | Potency [1] | Potency [2] | Potency [3] | Potency [4]
7.61%: max response [10, 13]

C[C@@]12CCC(OS(=O)(=O)O)C[C@@H]1CCC1C2CC[C@]2(C)C(=O)CCC12 (some centres undefined)
inactive: Potency [12] | activity change, negative = inhibition ([10]; at 57.5 µM (top of the series)) 7.66% | Potency [11] | Potency [1] | Potency [2] | Potency [3] | Potency [4]
28%: max response [10, 14]
17.5%: max response [10, 13]

CN[C@@H](Cc1c[nH]c2ccccc12)C(=O)O
inactive: Potency [12] | activity change, negative = inhibition ([10]; at 57.5 µM (top of the series)) 2.25% | Potency [11] | Potency [1] | Potency [2] | Potency [3] | Potency [4]
3.12%: max response [10, 14]
-7.03%: max response [10, 13]
